# FMDV inh – High Throughput Screening for Foot and Mouth Disease Virus Antivirals | FMDV antiviral cell-based qHTS | Potency, µM (series often up to 57.9 µM), for the others: top-dose activity change, negative = inhibition, actives largely listed as inhibitors | hit rate 1.2% among 410,000 | AID 1159524, 2015; calls by dose curve; tested in HEK293T cells; also: read-out not given here; potency is read from the fitted curve at half-maximal effect; nearly all actives have a fitted effect of over 45% in size
# Lassa entry inh – qHTS for Inhibitors of binding or entry into cells for Lassa Virus; Lassa virus pseudotype entry inhibition, cell reporter; AID 540256, 2011; Potency, µM (top dose mostly 37.9 µM), for the others: top-dose activity change, negative = inhibition, most hits filed as inhibitors; hit rate 1.2% among 300,000; calls by dose curve; tested in HEK293 cells; also: potency is read from the fitted curve at half-maximal effect; nearly all actives have a fitted effect of over 50% in size
# Marburg entry inh – qHTS for inhibitors of binding or entry into cells for Marburg Virus; Marburg virus pseudotyped entry inhibition, cell reporter; AID 540276, 2011; hit rate 1.8% among 300,000; Potency, µM (highest dose often 37.8 µM), for the others: at the top dose activity change, negative = inhibition, actives largely listed as inhibitors; calls by dose curve; tested in HEK293 cells; also: potency is read from the fitted curve at half-maximal effect
# HCMV antiviral – qHTS Assay for inhibitors of the human cytomegalovirus (HCMV); AID 1259415, 2018; HFF cells, HCMV-luciferase reporter, 72 h; active compounds read low; activity change, negative = inhibition, % at 57.5 µM; hit rate 4.5% among 410,000; in the data active = activity change below about -60%; inconclusive = no clear call, values can overlap the other calls; inactive = above about -39%
#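 HFF cells seeded 16 h at 37C, treated with compounds, infected with luciferase-reporter HCMV at MOI 1 PFU/cell; luciferase read at 72 h post infection, normalized to buffer-only and Salinomycin controls.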
# * = called active by the depositor; u = inconclusive; x = not tested or not shown; + = active, no number; ! = repeats disagree; [ ] = remark or other dose. This is a sample that favours compounds with a hit; in the whole collection about 6.2% have one here. % is scaled to controls: 0 for no effect and ±100 for the full control effect.
SMILES,FMDV inh,Lassa entry inh,Marburg entry inh,HCMV antiviral
COCC(=O)Nc1cc(C(=O)NC2CCCc3ccccc32)c2c(c1)nc(-c1ccncc1)n2C (configuration not stated),-8.3%,x,x,x
CC(C)CC(=O)NC(Nc1ccccc1F)C(Cl)(Cl)Cl (configuration not stated),-7.5%,4.4%,-24.6%,-28.8
O=C(Nc1cccc(Cl)c1)c1ccccc1,49.7%,x,x,80.6
CCC(=O)NC(c1cccs1)c1cc(Cl)c2ccccc2c1O (configuration not stated),-13.1%,x,x,3.1
O=C(Nc1nc(-c2ccccc2)cs1)C1CCCN(S(=O)(=O)c2ccccc2)C1 (configuration not stated),10µM*,10.3µM*,8.2µM*,u
CN(C)c1ccc(C(=O)Nc2cccc(-c3nc4cccnc4s3)c2)cc1,-8.1%,u,-15.1%[46.1 µM],68.6
CCc1ccc(C(=O)c2cncc(Br)c2)cc1,-2.8%,4.9%,u,-69.1*
Cc1ccc2nc(NC(=O)c3cccc(-c4cc5ccccc5oc4=O)c3)sc2c1,x,u,u,-89.4*
COC(=O)c1c(OCC2CCCN(C)C2)cc(=O)n2c1CCN(Cc1ccc(OC)c(O)c1)CC2 (configuration not stated),-5.8%,x,x,x
C=C(C)c1cccc(C(C)(C)NC(=O)Nc2cccnc2)c1,0.0%,u,u,-9.4
CCS(=O)(=O)c1ncc(Cl)c(C(=O)Nc2ccc(S(=O)(=O)N3CCCC(C)C3)cc2)n1 (configuration not stated),10µM*,u,u,-101.3*
CCC(C)N(CCNC(=O)c1ccc2c(c1)NC(=O)c1ccccc1S2)C1CCCCC1 (configuration not stated),-19.1%,3.16µM*,u,0.0
CCOP(=O)(OCC)c1nc(-c2ccc(C)cc2)oc1NCc1ccccc1,-2.7%,-15.2%,u,-60.6*
O=C(NC(=S)Nc1cc([N+](=O)[O-])ccc1O)C1CC1,8.1%,x,x,30.2
COc1ccc(NC(=O)c2cc(-c3ccc(OC)c(OC)c3)nc3ccccc23)c(OC)c1,7.0%,u,u,-75.1*
CCN1/C(=C\C=C(C(C)=O)C(C)=O)Sc2ccccc21,-4.9%,-19.9%[46.1 µM],-1.9%[46.1 µM],22.6
Oc1c(Br)cc(Br)c2cccnc12,0.0%,x,x,19.6
FC(F)(F)c1cccc(-c2n[nH]c3ccnc(-c4ccsc4)c23)c1,x,x,x,-60.2*
COc1cc(/C=C(\NC(=O)c2ccccc2)C(=O)NCCO)c([N+](=O)[O-])cc1OC,u,-0.7%,0.2%,89.4
CN(C)Cc1ccccc1-c1nc(N(C)C)c2ccccc2n1,-8.0%,x,x,x
Cc1ccc(C(=O)CN2/C(=C(\O)c3ccccc3)C(=O)c3ccccc3S2(=O)=O)c(C)c1,-8.3%,18.3µM*,u,x
Cc1ccc(-c2ccc(=O)n(CCC(=O)NCCc3ccccc3)n2)cc1,2.0%,2.9%[46.1 µM],x,27.3
CC1(C)CC(N2CCCCC2)=CC(=[N+]2CCCCC2)C1,u,u,u,-94.8*
CC(=O)Nc1ccc(NC(=O)COC(=O)/C(=C/c2ccccc2)n2nnnc2C)cc1,20µM*,u,u,36.9
Cn1c(/C=N/NC(=O)c2ccccc2Br)nc2ccccc21,x,u,13.8%,-14.3
SMILES,FMDV inh,Lassa entry inh,Marburg entry inh,HCMV antiviral
Cc1ccc2nc(C3CCCN(C(=O)NCc4ccccc4)C3)[nH]c2c1 (configuration not stated),33.3%,4.0%,13.5%,47.2
CC(=O)c1ccc(N2CCN(C(=O)C3CCN(S(=O)(=O)c4ccc5c(c4)CC(C)N5C(C)=O)CC3)CC2)cc1 (configuration not stated),-28.7%,x,x,11.6
CCOC(=O)c1ccc(NC(=O)COc2ccccc2CNCCc2ccccc2)cc1,-26.1%,x,x,-65.4*
CC12C=C(C=CCCc3ccco3)C(C)(C1)[C@H](CCc1ccco1)CC2=O (some centres not stated),x,x,28.8%[14.2 µM],x
CCOC(=O)C1=C(CN2CCN(c3cc(C)ccc3C)CC2)NC(=O)NC1c1ccc(Cl)cc1 (configuration not stated),0.0%,u,u,-80.5*
Cc1ccc2nc(N3CCC(C(=O)N4CCN(c5cccc(Cl)c5)CC4)CC3)[nH]c2c1,u,u,x,0.0
CCCCc1c(-c2ccccc2OC)ncn1CCc1cccc(F)c1,u,x,x,-10.3
CC(=O)N1c2ccc(S(=O)(=O)N3CCC(C(=O)Nc4cccc(Cl)c4)CC3)cc2CC1C (configuration not stated),u,x,x,-87.8*
CCOC(=O)c1ccc(NC(=O)COc2ccc(CNCCO)cc2OCC)cc1,-8.5%,x,10µM*,0.4
CCn1ccnc1CN(C)Cc1cn[nH]c1-c1ccc(OC)c(F)c1,-14.6%,14.0%[46.1 µM],7.8%[46.1 µM],-72.1*
Cc1nn2c(Nc3ccc(F)cc3)c3c(nc2c1-c1ccccc1)CCC3,-16.4%,-3.3%,-1.1%,-35.6
O=C(c1cc(C2CC2)nc2ccc(Br)cc12)N1N=C(C(F)F)CC1(O)C(F)F (configuration not stated),u,u,u,-73.2*
COc1ccc(CSc2nnnn2-c2ccccc2)cc1,-8.3%,u,-5.0%,-19.3
CCOc1ccc(NC(=O)CSc2oc(-c3cccs3)nc2S(=O)(=O)c2ccc(C)cc2)cc1,-6.9%,0.3%[46.1 µM],-0.7%[46.1 µM],20.8
O=C(CS(=O)c1cccc(C(F)(F)F)c1)Nc1ccccc1Cl (configuration not stated),-1.5%,5.5%,-26.9%,-6.2
C#CCCCON=C1C[C@@H](O)[C@H](O)[C@H]2[C@@H]3C(=O)N(Cc4ccc5c(c4)OCO5)C(=O)[C@@H]3CC[C@@H]12,x,x,-6.7%[14.2 µM],x
CCC1NC(=O)c2cc3ccccc3cc2-n2c1nc1cc(C)cc(C)c1c2=O (configuration not stated),-25.4%,x,x,-10.3
c1ccc(Cc2nnc(N3CCCCC3)c3ccccc23)cc1,-12.0%,3.2%,-1.2%[46.1 µM],-5.4
N#Cc1cc2c(nc1SCC(=O)Nc1cccc(C(F)(F)F)c1)C1CCN2CC1,1.8%,-36.3%[46.1 µM],-9.0%[46.1 µM],u
O=C(Nc1nc2ccc(F)cc2s1)c1nc(S(=O)(=O)Cc2ccccc2F)ncc1Cl,u,u,u,-109.3*
O=C(Nc1ccc(CSc2ccccc2)cc1)c1ccco1,57.6%,x,x,-83.6*
CCOc1cc(/C=N/N=C(N)N)ccc1OCc1ccc(Cl)cc1,-21.0%,u,u,-24.3
COc1ccc(S(=O)(=O)N2CCN(C(=O)c3cc4c(s3)CCC4)CC2)cc1,u,u,0.0%,-78.0*
CCCCn1c(SCC(=O)Nc2nnc(C(C)C)s2)nc2c1c(=O)n(C)c(=O)n2C,-17.0%,u,-4.5%,-74.7*
Cc1ccc(C(=O)Nc2cccc(-c3nc(CNC(=O)C4CCCCC4)c(C)o3)c2)s1,30.2%,x,x,x
Cc1cc(Oc2ccc(C)c(Cl)c2)nc(SCC(=O)c2ccccc2)n1,u,u,u,-73.6*
CCC/C=N/NC(=O)CNC(=O)c1ccccc1Cl,3.6%,5.8%[46.1 µM],4.7%[46.1 µM],-67.9*
C[N+](C)(C)Cc1ccccc1,35.5µM*,-2.2%,10.5%,-12.6
COc1ccccc1CCNC(=O)C1CCN(c2nnc(C)c3c(C)n(-c4ccc(C)cc4)nc23)CC1,-9.1%,u,x,-93.4*!
O=C1NC(=O)N(Cc2ccc(F)cc2)C(=O)/C1=C\C=C\c1ccco1,28.2µM*,x,x,-96.9*
